Pf growth 96h: inhibits malaria parasite growth, 96 h; P. falciparum luciferase reporter growth, 96 h; Potency, µM (doses to about 28.7 µM), inactives show at the highest dose activity change, negative = inhibition, actives largely listed as inhibitors; actives 6.9% (n = 320,000); AID 504834; also: potency is read from the fitted curve at half-maximal effect; % is scaled to controls: 0 for no effect and ±100 for the full control effect
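P. falciparum expressing integrated firefly luciferase, in erythrocytes at 2% hematocrit, 0.05% parasitemia, incubated with compounds 96 h at 37 C, 5% CO2. Growth inhibition read as loss of luminescence; two-generation exposure targets delayed-death apicoplast inhibitors.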
HCV inh: blocks hepatitis C virus; Huh7.5.1 HCVcc-Cre infection, luciferase reporter, 44 h; Potency, µM (titrated, usually from 41.8 µM), inactives show top-dose activity change, negative = inhibition, hits mostly inhibitors; actives 3.4% (n = 340,000); AID 651820; also: potency is read from the fitted curve at half-maximal effect; % is scaled to controls: 0 for no effect and ±100 for the full control effect
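Compounds are dispensed onto cells plated 4 h earlier at 1,000 per well, with HCVcc-Cre virus (about 0.5 moi) added next. Following 44 h of culture, luminescent signal is measured for 15 sec after 15 min with substrate at room temperature.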
Pf growth 48h: inhibits P. falciparum growth in the first generation, 48 h. P. falciparum luciferase growth in erythrocytes, 48 h. Potency, µM (series often up to 28.7 µM), for the others: at the top dose activity change, negative = inhibition, actives largely listed as inhibitors. actives 5.9% (n = 310,000); also: potency is read from the fitted curve at half-maximal effect; % is scaled to controls: 0 for no effect and ±100 for the full control effect
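Firefly luciferase activity from engineered P. falciparum reports growth; inhibitors lower the luminescent signal. Cultures contained 2% hematocrit erythrocytes at 0.1% final parasitemia.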
HCMV antiviral: blocks human cytomegalovirus replication | HFF cells, HCMV-luciferase reporter, 72 h; stronger effect = lower value | activity change, negative = inhibition, % at 57.5 µM | actives 4.5% (n = 410,000) | AID 1259415; in the data active = activity change below about -60%; inconclusive = no clear call, values can overlap the other calls; inactive = above about -39%; also: % is scaled to controls: 0 for no effect and ±100 for the full control effect
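Two-dose cell screen: HFF monolayers treated with compounds and infected with luciferase-expressing HCMV at 1 PFU/cell, 72 h at 37C, then lysed for luciferase measurement.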
Shiga inhibitor: inhibitors of Shiga toxin in Vero cells; actives 9.2% (n = 290,000); inhibition, % at 38.7 µM; Vero cells, Shiga toxin protein synthesis inhibition reporter; in the data active = inhibition mostly above about 28%, no sharp cut-off; inactive = mostly below about 43%; also: 0% is about no effect
Cycloheximide cs: counter-screen for Shiga toxin inhibitors: cycloheximide protein synthesis inhibition; AID 2314; actives 12% (n = 300,000); cell reporter, cycloheximide protein synthesis inhibition counterscreen; max response, %; in the data active = max response mostly above about 13%, no sharp cut-off; inactive = mostly below about 14%; also: read at 38.3 µM for the half of the compounds with a filed dose; 0% is about no effect
* marks the source's active call; other numbers are inactive results; ? = inconclusive; nt = not tested or not shown; [ ] = remark or other dose. A selection: hits, their analogues and other compounds. The true share with any hit is near 21%. Unless noted, calls follow the shape of the dose curve; as a rule, active = well fitted inhibition curve with a large enough effect; inconclusive = small, poorly fitted or top-dose-only effect, or another doubt; inactive = no such curve, though single readings can be large or run the other way.

SMILES	Pf growth 96h	HCV inh	Pf growth 48h	HCMV antiviral	Shiga inhibitor	Cycloheximide cs
Cc1cccc([C@@H]2[C@@H]3C(=O)N(Cc4ccccc4)C(=O)[C@@H]3[C@]3(Cc4ccccc4)C(=O)N(c4cccc(Cl)c4)C(=O)N23)c1	12µM*	-3%	4.7µM*	-21	nt	nt
Cc1nc(SCC(=O)N2CCOCC2)c2c(C)c(C)sc2n1	-24%	-26%	-2%	-27	6	0
Cc1ccc(C(CCN(Cc2ccccc2)C(=O)c2ccco2)c2ccco2)cc1 (stereo not given)	13µM*	?	?	8	-53	14
COc1cc(NC(=O)COC(=O)c2[nH]c(C)c(C(C)=O)c2C)cc(OC)c1	nt	10µM*	nt	?	nt	nt
CC(OC(=O)CN1C(=O)c2ccccc2C1=O)C(=O)N(C)c1ccccc1 (stereo not given)	23%	3%	-22%	-8	nt	nt
Cc1ccc(SC2=C(C(=O)O)CCCC2)cc1	4%	32%	25%	-25	-2	-6
CCC(Oc1ccccc1)C(=O)Nc1ccccc1OCc1cc(=O)n2ccccc2n1 (stereo not given)	nt	nt	nt	-27	nt	nt
O=C1c2ccccc2CN1CCSC(=S)N1CCSCC1	290%	nt	427%	nt	157*	48*
CCC(C)n1c(-c2ccco2)nc2nc3ccccc3nc21 (stereo not given)	10µM*	nt	?	nt	6	14
O=C(COC(=O)c1ccccc1Nc1ccccc1)NCc1ccccc1Cl	13µM*	-17%	-13%	-13	-5	-2
COc1cccc(OC)c1C(=O)Nc1cccnc1	38%	10%	?	-13	-11	-4
O=C(O)c1ccc(N[C@@H]2OC[C@@H](O)[C@@H](O)[C@@H]2O)cc1	3%	nt	-3%	nt	nt	nt
CCN(CC)c1ccc(/C=N/N(c2ccccc2)c2ccccc2)c(O)c1	7.4µM*	-3%	?	-20	-5	-1
COCCNC(=O)Cc1c(C)c2c(cc(C)c3c(C)coc32)oc1=O	13%	3%	-1%[0.00184 µM]	12	-6	-5
O=c1cc(CN2CCCC2)c2ccccc2o1	nt	nt	nt	9	nt	nt
O=C(COC(=O)c1cc[n+]([O-])cc1)Nc1ccc(Cl)cc1Cl	nt	-7%	nt	26	nt	nt
O=S(=O)(Oc1ccccc1/C=N/n1cnnc1)c1ccccc1	12µM*	-5%	10%	?	-10	-7
COc1ccc(/C=N/NC(=O)c2cc(-c3ccccc3)nc3ccccc23)cc1O	?	-13%	-5%	-15	21	11
CCOC(=O)C1=C(CS(=O)(=O)c2ccc(C(C)(C)C)cc2)NC(=O)NC1c1cccc(OC)c1 (stereo not given)	nt	nt	nt	-5	nt	nt
O=C1N(Cc2ccccc2)c2ccccc2C1(O)c1c[nH]c2ccccc12 (stereo not given)	nt	nt	nt	15	nt	nt
CN(Cc1ccccc1)C(=O)CN1C(=O)NC2(CCCCCCC2)C1=O	?	-5%	9.3µM*	-6	nt	nt
Cn1cc(-c2cc3n(n2)CCC(=O)N3CCCC(=O)Nc2ccccc2Cl)c2ccccc21	nt	nt	nt	-62*	nt	nt
Cc1cccc([C@@H]2[C@@H]3C(=O)N(Cc4ccccc4)C(=O)[C@@H]3[C@]3(Cc4ccccc4)C(=O)N(c4ccccc4)C(=O)N23)c1	8.3µM*	-1%	10µM*	-8	nt	nt
CCn1c(C)cc(C(=O)COC(=O)c2cccnc2SC)c1C	nt	-5%	nt	-26	nt	nt
COc1ccc(/C=C/C(=O)NC(C)C)cc1Br	?	3%	?	-19	4	13*
SMILES	Pf growth 96h	HCV inh	Pf growth 48h	HCMV antiviral	Shiga inhibitor	Cycloheximide cs
COC(=O)CN1C(=O)CSc2ccc(S(=O)(=O)N3CCOCC3)cc21	nt	nt	nt	-32	nt	nt
CCOC(=O)c1cc(-c2ccccc2)n(CC(=O)NCc2ccccc2OC)c1C	nt	nt	nt	-61*	nt	nt
Cc1sc2nc(C(C)C)nc(SCC(=O)NCc3ccco3)c2c1C	?	?	?	-26	45	32*
COc1ccc(C2C3=C(CC(C)(C)CC3=O)N(CCN3CCOCC3)C3=C2C(=O)CC(C)(C)C3)cc1	-26%	16%	-16%	12	-10	0
C[C@H]1[C@@H](c2ccccc2)Oc2ccc(Cl)cc2S(=O)(=O)N1Cc1ccc(Cl)cc1	nt	nt	nt	-19	nt	nt
O=C(Nc1cc(Cl)ccn1)C1CCN(S(=O)(=O)c2cccs2)CC1	-10%	?	nt	-73*	-14	-2
C=CCc1ccccc1OCC(O)CN1C(=O)c2ccccc2C1=O (stereo not given)	-27%	-4%	6%	-1	-2	1
CCCCCOC(=O)c1[nH]c2c(c1C)C(=O)C(C(=O)OC)C(C)C2 (stereo not given)	nt	?	nt	-6	38	26*
O=c1[nH]c(CSc2ccccn2)nc2ccccc12	319%	6%	274%	66	119*	43*
O=C(C(Cc1ccccc1)n1cccc1)N1CCc2ccccc21 (stereo not given)	?	?	?	15	4	3
Cc1ccc2nc(NC(=O)CCNS(=O)(=O)c3cccs3)sc2c1	89%	0%	6%	2	79*	26*
CCOC(=O)c1ccc(NC(=O)Cn2nc(C)c3nn(-c4ccc(Cl)cc4)c(C)c3c2=O)cc1	nt	nt	nt	8	nt	nt
CCC(C)(C)NC(=O)COc1ccc(OCc2ccccc2)cc1	-2%	12%	7%	-1	27	16
CCN(CC)C(=O)CSc1nc2cc(OC)c(OC)cc2c(=O)n1Cc1ccc(Cl)cc1	?	?	12µM*	-78*	-21	-5
COC(=O)c1ccc(NC(=S)NCCc2ccccc2)cc1	?	-7%	-9%	2	-3	-1
O=C(CN1C(=O)NC2(CCCCCC2)C1=O)Nc1ccccc1[N+](=O)[O-]	nt	-12%	nt	29	nt	nt
COc1ccc(-c2c([C@H]3[C@H]4C=CC[C@@H](C)[C@@H]4C(=O)N3Cc3ccccc3)ccc3ccccc23)cc1	9.3µM*	7.1µM*	7.4µM*	?	-3	0
CCOC(=O)c1cccnc1SCC(=O)N(CC)c1cccc(C)c1	12µM*	?	nt	?	-11	-7
Cc1cc(C)c(S(=O)(=O)N2CCN(C(=O)CN3C(=O)NC4(CCCC4)C3=O)CC2)c(C)c1	4%	-21%	-8%	-68*	12	-1
Cc1ccc(C(=O)CSC2=C(C#N)C(c3ccco3)C3=C(CCCC3=O)N2)cc1 (stereo not given)	-24%	25µM*	?	-26	-18	18*
CCOc1ccccc1CNC(=O)c1ccc(CS(=O)Cc2cccc(Cl)c2)o1 (stereo not given)	nt	nt	nt	9	nt	nt
